JMJD2A Tudor inh: JMJD2A Tudor domain (human) inhibition; O75164; AlphaScreen JMJD2A-Tudor / H3K4me3 peptide binding; Potency, µM (series often up to 114 µM), usual class: inhibitors; hit rate 4.4% among 390,000; AID 504339; also: nearly all actives have a fitted effect of over 50% in size
HP1b binding inh: blocks HP1-beta chromodomain binding to methylated histone tails. Potency, µM (doses to about 114 µM), hits mostly inhibitors. P83916. hit rate 0.56% among 390,000. AID 540317. AlphaScreen HP1-beta / biotin-H3K9me3 peptide binding; also: nearly all actives have a fitted effect of over 70% in size
Target sequence (P83916 whole entry, looked up): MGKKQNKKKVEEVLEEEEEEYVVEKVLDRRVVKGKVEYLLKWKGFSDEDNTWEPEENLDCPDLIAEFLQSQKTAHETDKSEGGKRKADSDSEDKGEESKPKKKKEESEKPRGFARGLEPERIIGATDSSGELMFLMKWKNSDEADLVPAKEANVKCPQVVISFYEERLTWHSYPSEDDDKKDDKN
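HP1-beta protein (50 nM final) preincubated 30 min at room temperature with biotinylated H3(1-18)K9me3 peptide (50 nM) in PBS pH 7.4, 0.01% Tween-20, then compound added for 30 min. AlphaScreen streptavidin donor/nickel chelate acceptor beads (10 ug/mL final), 30 min dark, luminescence read.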
L3MBTL1 block: inhibitors of human L3MBTL1. Q9Y468. AlphaScreen L3MBTL1–H3K9me1 peptide binding. Potency, µM (series often up to 57.1 µM), actives largely listed as inhibitors. hit rate 0.66% among 230,000; also: nearly all actives have a fitted effect of over 60% in size
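L3MBTL1 (50 nM) pre-complexed 30 min with biotinylated H3(1-15)K9me1 peptide (75 nM), then compounds added for 30 min at room temperature; AlphaScreen streptavidin donor/nickel chelate acceptor beads (10 ug/mL final) read after 30 min dark incubation.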
G9a block: blocks human histone lysine methyltransferase G9a; hit rate 8.8% among 350,000; G9a H3K9 monomethylation, AlphaScreen, 2 h; Potency, µM (doses to about 102 µM), actives largely listed as inhibitors; also: nearly all actives have a fitted effect of over 75% in size
Target sequence (Q96KQ7 913-1193 limits assumed): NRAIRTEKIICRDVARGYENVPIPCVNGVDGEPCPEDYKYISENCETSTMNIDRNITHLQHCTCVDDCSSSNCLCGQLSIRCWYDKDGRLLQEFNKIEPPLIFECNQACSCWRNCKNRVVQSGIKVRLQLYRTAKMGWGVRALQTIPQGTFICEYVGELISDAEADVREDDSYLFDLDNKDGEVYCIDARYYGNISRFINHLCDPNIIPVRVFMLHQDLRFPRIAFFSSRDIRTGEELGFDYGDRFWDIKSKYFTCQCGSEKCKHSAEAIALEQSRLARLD
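Signal arises when biotinylated H3K9 peptide, once monomethylated, bridges streptavidin donor and antibody-captured acceptor beads. Enzyme at 20 nM was preincubated 15 min with test compounds; peptide 500 nM and SAM 20 uM then reacted for 2 h.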
BAZ2B inh: inhibitors of human BAZ2B bromodomain; Q9UIF8; AlphaScreen BAZ2B-H3K14Ac peptide displacement; Potency, µM (titrated, usually from 114 µM), usual class: inhibitors; hit rate 4.4% among 360,000; also: nearly all actives have a fitted effect of over 60% in size
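Compounds, titrated to a top concentration of 110 uM, were incubated 30 min at room temperature with preformed BAZ2B/acetyl-K14 H3 peptide complex (50 nM each). Proximity signal was measured by AlphaScreen after 20 min with beads.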
Sfp inh: inhibitors of Bacillus subtilis Sfp phosphopantetheinyl transferase | Q9F4F7 | Biochemical Sfp PPTase activity, qHTS | Potency, µM, usual class: inhibitors | hit rate 3.5% among 310,000 | AID 1490;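 also: the enzyme is Sfp with the accession as filed and its product quenches rhodamine fluorescence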
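After 15 min at room temperature with compound, 15 nM Sfp received 5 uM rhodamine-CoA plus 12.5 uM BHQ-2-ybbR (50 mM Hepes pH 7.6, 10 mM MgCl2). Rate came from the fluorescence difference over 30 min, ex 525/em 598 nm.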
Numbers stand for hits; . = inactive; ? = inconclusive; / = no result shown; [ ] = dose if it differs, or a comment. A selection: hits, their analogues and other compounds. The true share with any hit is near 12%. Calls follow the shape of the dose curve; as a rule, active = well fitted curve in the direction sought with a large enough effect; inconclusive = small, poorly fitted or top-dose-only effect, or another doubt; inactive = no such curve, though single readings can be large; an effect the other way counts as inactive or inconclusive.

SMILES	JMJD2A Tudor inh	HP1b binding inh	L3MBTL1 block	G9a block	BAZ2B inh	Sfp inh
CCOC(=O)CSc1nc2ccccc2n2cnnc12	.	.	.	?	.	56µM
COc1ccc(-c2csc(N=C(N)N)n2)cc1	.	.	.	?	?	.
CCCNC(=O)C1CCN(S(=O)(=O)c2cccs2)CC1	.	.	.	.	.	.
Cc1cc(C(=O)Nc2cccc(/C=C/C(=O)O)c2)c(C)o1	.	.	.	?	.	.
COC(=O)c1c(-c2cccs2)csc1NC(=O)c1cc(OC)c(OC)c(OC)c1	89µM	?	/	?	?	/
CCOC(=O)N/N=C1/C[C@@H](O)[C@@H](O)[C@@H]2[C@@H]3C(=O)N(C(C)(C)C)C(=O)[C@H]3CC[C@H]12	/	/	/	/	/	.
CC(=O)Nc1nonc1-c1nnc(SCc2ccc(F)cc2)n1C	.	.	/	.	.	/
CCn1c(-c2csc3ccccc23)n[nH]c1=S	13µM	.	.	2.2µM	.	.
Cc1nc(-n2nc(C)c(CCC(C)C)c2C)sc1C(=O)Nc1ccc(Cl)cc1	.	.	/	.	.	/
CC(C)NC(=O)c1ccccc1NC(=O)C1COc2ccccc2O1 (configuration not stated)	50.1µM	.	.	.	.	.
CCCCn1c(N)c(N(CC(C)C)C(=O)C2CCC2)c(=O)[nH]c1=O	.	.	.	.[12.7 µM]	.	/
CC(C)(C)OC(=O)N1CCC(c2c(C(=O)Nc3ccc4c(c3)OCO4)cnn2-c2ccc(F)cc2F)CC1	?	.	/	.	?	/
S=c1[nH]nc(-c2ccccc2Br)n1Cc1ccccc1	.	.	.	/	.	.
CCCNC(=O)CN1C(=O)NC(Cc2c[nH]c3ccccc23)C1=O (configuration not stated)	50.1µM	.	.	.	.	.
N/C(COc1ccc(C(=O)O)cc1)=N\O	.	.	.	50µM	?	.
COc1ccc2c(c1)O[C@@H](c1ccc3c(c1)OCO3)[C@H](OC(=O)NS(=O)(=O)c1ccc(C)cc1)C2=O	/	/	/	/	/	.
O=C(COC(=O)/C=C/C(=O)N1CCN(c2ccccc2)CC1)NC(c1ccccc1)c1ccccc1	.	.	/	?	45µM	.
COCC(=O)N1CCC2(CCCN(c3cccc(-c4ccccc4)c3)C2)CC1	/	/	/	.[12.7 µM]	/	.
CCC(C)(C)n1nnnc1C(c1ccccc1OC)N1CCN(C(=O)c2ccco2)CC1 (configuration not stated)	.	.	/	?	.	.
CCc1nc2sc3c(O)cc(=O)[nH]c3c2cc1C	.	.	/	44.7µM	.	?
COc1cccc(C2Nc3ccccc3-c3nnc(SCc4ccccc4)nc3O2)c1OC (configuration not stated)	?	.	/	.	.	/
O=C(NC1CCCCC1)C(c1cccnc1)N(C(=O)c1csnn1)c1ccccc1F (configuration not stated)	.	.	/	.	.	.
Cc1[nH]c2ccccc2c1/C=N/Nc1nc(Nc2ccccc2)nc(N2CCOCC2)n1	?	.	.	/	40µM	.
COC(=O)c1cnn(-c2ccc(C(=O)Nc3ccc(C(C)=O)cc3)cc2)c1N	.	.	.	.[12.7 µM]	.	/
Cc1cc(-c2nnc(SCC(=O)Nc3ccccn3)o2)no1	?	.	/	.	.	.
SMILES	JMJD2A Tudor inh	HP1b binding inh	L3MBTL1 block	G9a block	BAZ2B inh	Sfp inh
O=C1N/C(=N\S(=O)(=O)Cc2ccccc2)S/C1=C/c1cc([N+](=O)[O-])ccc1O	.	.	.	40µM	.	28µM
CCCN(Cc1cccs1)C(=O)Nc1cc(C)cc(C)c1	.	.	/	.	.	/
CCOC(=O)c1c(C)[nH]c(C(=O)O)c1C	.	.	.	.	?	.
O=C(c1ccc2c3n(nc2c1)-c1ccc(Cl)cc1CO3)N1CCCCC1	.	.	/	.[12.7 µM]	.	56.2µM
COc1cc2c(c(OC)c1OC)-c1c(cc(OC)c(OC)c1OC)CC(C)C(C)C2 (configuration not stated)	/	/	/	/	/	.
OCC(O)COc1cccc2ccccc12 (configuration not stated)	/	/	/	.	/	.
COC(=O)c1c(-c2cccs2)csc1NC(=O)c1cc(OC)cc(OC)c1	.	.	/	2.8µM	.	/
Cc1ccc(-c2nn(-c3ccccc3)cc2/C=C/C(=O)O)o1	.	.	.	28.2µM	?	.
COc1ccc(NC(=O)CC2C(=O)N(c3ccc(C)cc3)C(=O)N2CCc2ccccc2)cc1 (configuration not stated)	.	.	/	.	.	/
COc1cccc(-n2c(SCc3ccccc3C)nc3c([nH]c4ccccc43)c2=O)c1	.	.	/	.	.	/
C/C(=N\O)C(=O)C(CN1CCCCC1)CN1CCCCC1	.	?	/	0.891µM	.	.
CCC(=O)Nc1ccc(C2=Nn3c(nnc3C(C)C)SC2)cc1	.	.	/	14.1µM	.	?
COc1ccc(S(=O)(=O)N2CCOCC2)cc1C(=O)NCC(c1ccccc1)c1ccccc1	.	.	/	/	/	/
O=C(CC1OCC2CCCN2C1=O)Nc1ccc([N+](=O)[O-])cc1 (configuration not stated)	.	.	/	8.91µM	.	.
O=C(O)c1csc(-c2cccc(Cl)c2)n1	.[11.4 µM]	.	/	40µM	.	.
Cc1c(-n2c(=S)[nH]c3ccccc3c2=O)c(=O)n(-c2ccccc2)n1C	20µM	.	/	?	.	.
Cc1ccc(NC(=O)Cn2c(=O)c3cc(Cl)ccc3n3nncc23)cc1	.	.	/	.	.	/
NC(=O)C1CCN(C2CC(=O)N(Cc3ccc(N4CCCC4=O)cc3)C2=O)CC1 (configuration not stated)	?	.	/	45µM	.	.
CCOc1ccc(C(=O)NCc2ccco2)cc1OCC	.	.	.	.	.	.
Fc1ccc(-c2csc(-c3nc(-c4ccc(Br)s4)cs3)n2)cc1	.	.	/	.	.	/
O=C(O)C(Cc1ccc2c(c1)oc1ccccc12)NCP(=O)(O)O (configuration not stated)	/	/	/	/	/	.
c1ccc(NCc2ccncc2)cc1	.	.	.	.	.	.
C=CCNC(=S)NNC(=O)c1ccc(OCCCC)cc1	.	.	.	.	.	.
O=C(CCCN1C(=O)/C(=C\c2ccco2)SC1=S)Nc1ccc(O)cc1C(=O)O	22µM	25µM	/	10µM	14µM	50µM
O=C(Nc1sc2c(c1C(=O)NCc1ccccc1)CCCC2)c1cc(=O)c2ccccc2o1	.	?	/	11µM	.	/
COc1ccc(-c2nc(SCC(=O)Nc3nccs3)c(-c3ccc(Cl)cc3)[nH]2)cc1	.	.	.	.	.	.

Source: PubChem BioAssay (National Center for Advancing Translational Sciences (NCATS))
